Screens: PubChem BioAssay, National Center for Advancing Translational Sciences (NCATS)
Shown are actives, neighbours in structure and some others; about 1.9% of the full set was active somewhere.
aSyn yeast inh: qHTS of alpha-syn Inhibitors; Yeast expressing alpha-synuclein, growth rescue, BacTiter-Glo, 24 h; Potency, µM (highest dose often 46.1 µM), usual class: activators; 370,000 tested, 0.14% active; AID 652106, 2013; note: nearly all actives have a fitted effect of over 65% in size
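Galactose-induced alpha-syn yeast (OD600=0.02, raffinose-pregrown) + pinned cpd, 24 hr, 30 deg C; growth by BacTiter-Glo luminescence. Growth restoration scores as activation.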
PTHR1 agonist: qHTS for PTHR1 Agonists: Primary Screen | AID 743266, 2014 | 410,000 tested, 0.075% active | HEK293 GP2 PTHR1 cells, GloSensor cAMP luminescence, 1 h | Parathyroid hormone/parathyroid hormone-related peptide receptor (Homo sapiens), Q03431 | Potency, µM (top dose mostly 115 µM), actives largely listed as activators; note: nearly all actives have a fitted effect of over 55% in size
Target sequence (Q03431 whole entry, looked up): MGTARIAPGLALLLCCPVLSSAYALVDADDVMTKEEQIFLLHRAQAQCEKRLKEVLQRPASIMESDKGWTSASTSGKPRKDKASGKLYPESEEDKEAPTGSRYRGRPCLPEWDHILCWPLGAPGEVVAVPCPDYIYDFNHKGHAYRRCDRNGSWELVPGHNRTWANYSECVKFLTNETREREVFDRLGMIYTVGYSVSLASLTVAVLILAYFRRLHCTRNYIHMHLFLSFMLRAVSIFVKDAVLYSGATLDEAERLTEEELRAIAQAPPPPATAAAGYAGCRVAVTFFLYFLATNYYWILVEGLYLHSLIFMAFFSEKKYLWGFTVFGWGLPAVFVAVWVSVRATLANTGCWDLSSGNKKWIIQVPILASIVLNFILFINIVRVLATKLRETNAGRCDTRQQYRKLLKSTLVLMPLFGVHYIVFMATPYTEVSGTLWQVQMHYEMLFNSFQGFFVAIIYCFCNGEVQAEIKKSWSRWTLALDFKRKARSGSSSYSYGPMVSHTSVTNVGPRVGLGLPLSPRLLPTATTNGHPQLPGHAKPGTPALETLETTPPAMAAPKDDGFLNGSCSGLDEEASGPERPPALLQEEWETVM
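HEK-293-derived GP2 cells expressing PTHR1 and a GloSensor cAMP reporter, 3,000/well, plated overnight, given luciferin plus IBMX (each 0.5 mM as added) for 1 h at 37 °C, then compound for 1 h at 37 °C. Luminescence was read after 15 min at room temperature.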
FUS suppressor: qHTS for Suppressors of FUS Proteinopathy: Primary screen using FUS-linked yeast assay; S. cerevisiae FUS-expressing, growth rescue, OD600, 24 h; Potency, µM (titrated, usually from 76.6 µM), hits mostly activators; 390,000 tested, 0.24% active; AID 1347120, 2019; note: nearly all actives have a fitted effect of over 55% in size
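Galactose (2%) drives FUS expression in yeast precultured in raffinose; seeding density OD 0.005. Test compounds incubated 24hr at 30C and 99% humidity before absorbance at 600 nm was measured.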
LDHA inh: qHTS assay for inhibitors of human lactate dehydrogenase; L-lactate dehydrogenase A chain (Homo sapiens), P00338; purified LDHA, NADH/diaphorase-resazurin fluorescence; stronger effect = lower value; activity change, % (values are at about 110 or 230 µM); 480,000 tested, 0.15% active; AID 1347041, 2019; in the data active = activity change below about -30%; inconclusive = mostly about -25% to -30%
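Enzyme activity of human lactate dehydrogenase 5 (2 nM; 0.06 mM NADH, 0.2 mM pyruvate, 5 min, RT) is measured via a resazurin/diaphorase fluorescence readout of residual NADH.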
Abeta yeast res: qHTS for compounds that reverse cellular toxicity of Amyloid beta (A-beta) peptide in yeast: Primary Screen. 410,000 tested, 0.063% active. Potency, µM (series often up to 46.1 µM), usual class: activators. AID 1347071, 2019. yeast expressing A-beta42, growth rescue, OD600, 48 h; response scale: 0% DMSO, 100% iron-clioquinol control; note: nearly all actives have a fitted effect of over 55% in size
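Growth rescue measured by 600 nm absorbance after 48 h yeast culture at 30 C with compound. Values normalized between DMSO and an equimolar ferric chloride plus clioquinol control.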
TDP-43 yeast inh: qHTS of TDP-43 Inhibitors; TDP-43 expressing yeast growth rescue, BacTiter-Glo, 24 h; Potency, µM (series often up to 46.1 µM), most hits filed as activators; 410,000 tested, 1.8% active; AID 652104, 2013; note: nearly all actives have a fitted effect of over 50% in size
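Galactose-induced TDP-43 yeast, OD600=0.02, compound pinned; 24 hr, 30 deg C; BacTiter-Glo luminescence for growth. Inhibitors of TDP-43 toxicity read as activators.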
Of the large screens only hits and unclear results are named; the others gave an inactive call. Unless noted, calls come from the whole dose curve; as a rule, active = well fitted curve in the direction sought with a large enough effect; inconclusive = small, poorly fitted or top-dose-only effect, or another doubt; inactive = no such curve, though single readings can be large; an effect the other way counts as inactive or inconclusive.

Cc1cccc(N=C2NN=C(c3c(C)[nH]c4ccccc34)CS2)c1	FUS suppressor 11.2µM
O=C(NC1CC1)c1ccc(Cn2cnc3ccccc3c2=O)cc1	none (no result: aSyn yeast inh, PTHR1 agonist, FUS suppressor, Abeta yeast res, TDP-43 yeast inh)
O=C(Nc1ccc(F)c(Cl)c1)c1cc(C2CCCN(C(=O)CCc3ccccc3)C2)on1 (stereo not given)	TDP-43 yeast inh 28µM
COc1ccc(-c2nc3cc(NC(=O)COc4ccc(C)cc4)ccc3o2)cc1	none (no result: aSyn yeast inh, PTHR1 agonist, FUS suppressor, Abeta yeast res, TDP-43 yeast inh)
CCc1ccc(C(=O)CC2(O)C(=O)Nc3ccc(F)cc32)cc1 (stereo not given)	none (no result: aSyn yeast inh, PTHR1 agonist, FUS suppressor, Abeta yeast res, TDP-43 yeast inh)
Cc1ccc(C)c(S(=O)(=O)Nc2cccc3cccnc23)c1	none (no result: aSyn yeast inh, PTHR1 agonist, FUS suppressor, Abeta yeast res, TDP-43 yeast inh)
COc1ccc(CS(=O)(=O)/C(Cl)=C(/Cl)C(=O)Nc2ccc(OC)nc2)cc1	aSyn yeast inh inconclusive, TDP-43 yeast inh 12.6µM
Clc1cccc(CON/C=N/c2ncnc3sccc23)c1	TDP-43 yeast inh 3.5µM
COc1ccc(-c2nn(C)c(=O)c3ccccc23)cc1NC(=O)c1ccc(Cl)cc1	none (no result: aSyn yeast inh, PTHR1 agonist, FUS suppressor, Abeta yeast res, TDP-43 yeast inh)
O=C(Nc1cc([N+](=O)[O-])ccc1O)c1cccc(NC(=O)c2ccco2)c1	LDHA inh -45
CC(C)c1ccc(/C=N/NC(=O)Cc2cccc3ccccc23)cc1	none (no result: aSyn yeast inh, PTHR1 agonist, FUS suppressor, Abeta yeast res, TDP-43 yeast inh)
COc1cc(C)ccc1OCCOc1ccc(C)cc1I	none (no result: aSyn yeast inh, PTHR1 agonist, FUS suppressor, Abeta yeast res, TDP-43 yeast inh)
Cc1ccc([C@@H]2CC=C(C(=O)O)[C@H](c3ccc(F)cc3)N2S(=O)(=O)c2ccccc2C)cc1	TDP-43 yeast inh 28µM
CC(C)CS(=O)(=O)c1oc(-c2ccc(F)cc2)nc1S(=O)(=O)c1ccccc1	TDP-43 yeast inh 20µM (no result: aSyn yeast inh)
FC(F)(F)c1cccc(-c2cc3nc(NCCOc4ccccc4)ccn3n2)c1	FUS suppressor inconclusive
CC(OC(=O)c1cc(-c2ccc(F)cc2)nc2ccccc12)C(N)=O (stereo not given)	none (no result: aSyn yeast inh, PTHR1 agonist, FUS suppressor, Abeta yeast res, TDP-43 yeast inh)
CC(C)(C)C(=O)C1=C(O)C(=O)N(Cc2ccccc2)C1c1ccccc1Cl (stereo not given)	TDP-43 yeast inh 12.6µM
O=CN1CCN(C(=O)c2cc(-c3cccs3)nc3ccccc23)CC1	none (no result: aSyn yeast inh, PTHR1 agonist, FUS suppressor, Abeta yeast res, TDP-43 yeast inh)
O=C1C(=O)c2ccc(-c3ccccc3)cc2-c2ccccc21	TDP-43 yeast inh 3.55µM
COc1ccccc1CCNC(=O)c1ccc(Br)s1	TDP-43 yeast inh 14.1µM
COc1cc(NC(=S)NCCN2CCOCC2)cc(OC)c1OC	PTHR1 agonist inconclusive, Abeta yeast res 25.1µM
O=C(COC(=O)c1nc(Cl)ccc1Cl)Nc1ccc(Cl)cc1	TDP-43 yeast inh 16µM
CC(=O)Nc1cccc(-c2ccnc3c2CC(C(=O)Nc2cccc(Oc4ccccc4)c2)O3)c1 (stereo not given)	FUS suppressor inconclusive
CC(=O)c1ccc2c(c1)CC1(C2)Cc2cc3c(cc2C1)C(=O)CC3 (stereo not given)	TDP-43 yeast inh 16µM (no result: FUS suppressor)
Cc1ccc2cc(/C=C/C(=O)c3c(C)coc3C)c(Cl)nc2c1	none (no result: aSyn yeast inh, PTHR1 agonist, FUS suppressor, Abeta yeast res, TDP-43 yeast inh)
O=C(Cc1ccccc1)NNC(=S)NCc1ccccc1	none (no result: aSyn yeast inh, PTHR1 agonist, FUS suppressor, Abeta yeast res, TDP-43 yeast inh)
NC(=O)CNC(=O)C1CCCc2c1[nH]c1ccc(Cl)cc21 (stereo not given)	none
CC1CN(c2nc3c(c(=O)n(Cc4ccc(Cl)c(Cl)c4)c(=O)n3C)n2C)CC(C)O1 (stereo not given)	FUS suppressor inconclusive, TDP-43 yeast inh 25µM
Cc1cccc(N(CC(=O)NCCSCc2ccc(Cl)cc2)S(C)(=O)=O)c1C	Abeta yeast res inconclusive, TDP-43 yeast inh 16µM (no result: aSyn yeast inh)
CCN(C(=O)COC(=O)c1ccc(O)cc1)c1cccc2ccccc12	Abeta yeast res 7.94µM, TDP-43 yeast inh inconclusive
C/C=C/C1=CC(=O)C[C@H](c2ccc(Cl)cc2)C1	TDP-43 yeast inh 13µM
Cc1ccc(NC(=O)CSc2nnc(-c3ccco3)c(-c3ccco3)n2)cc1	FUS suppressor inconclusive
CCOc1ccc(C(N)=S)cc1	none (no result: aSyn yeast inh, PTHR1 agonist, FUS suppressor, Abeta yeast res, TDP-43 yeast inh)
Cc1ccccc1-c1cc2nc(NCc3ccccc3)n(C)c(=O)c2s1	aSyn yeast inh inconclusive, FUS suppressor 28µM, TDP-43 yeast inh inconclusive
CCCCSc1nc2c(c(=O)[nH]c(=O)n2C)n1CCCC	none (no result: aSyn yeast inh, PTHR1 agonist, FUS suppressor, Abeta yeast res, TDP-43 yeast inh)
c1ccc(COc2ccc(CNCC3CCCO3)cc2)cc1 (stereo not given)	none (no result: aSyn yeast inh, PTHR1 agonist, FUS suppressor, Abeta yeast res, TDP-43 yeast inh)
Cc1ccc(Nc2nc3ccccc3c(=O)s2)cc1C	Abeta yeast res inconclusive (no result: FUS suppressor)
Cc1cccc(C)c1NC(=O)CSc1nnc(-c2ccco2)c(-c2ccco2)n1	TDP-43 yeast inh 22µM
